In ChEMBL document CHEMBL3988442, “University of Dundee, Small-Polar-MMV Screening Library” (2021):
For some of these results: Potency and affinity values are given separately.

Tests used:
Set-up in all cases: scale not given: direction of the effect not stated beside the values
[1] = biological target: Protein translocase subunit SecA (Escherichia coli (strain K12)) (UniProt P10408); assay: Assay to Identify E. coli SecA ATPase Inhibitors; format: functional; details: 30 µM
[2] = biological target: T1, Ubiquitin-activating enzyme e1, putative (Leishmania donovani (strain BPK282A1)) (UniProt E9BSI1); assay: Leishmania donovani Ubiquitin Activating Enzyme (LdE1); format: functional; details: 30 µM
T1 sequence (whole entry): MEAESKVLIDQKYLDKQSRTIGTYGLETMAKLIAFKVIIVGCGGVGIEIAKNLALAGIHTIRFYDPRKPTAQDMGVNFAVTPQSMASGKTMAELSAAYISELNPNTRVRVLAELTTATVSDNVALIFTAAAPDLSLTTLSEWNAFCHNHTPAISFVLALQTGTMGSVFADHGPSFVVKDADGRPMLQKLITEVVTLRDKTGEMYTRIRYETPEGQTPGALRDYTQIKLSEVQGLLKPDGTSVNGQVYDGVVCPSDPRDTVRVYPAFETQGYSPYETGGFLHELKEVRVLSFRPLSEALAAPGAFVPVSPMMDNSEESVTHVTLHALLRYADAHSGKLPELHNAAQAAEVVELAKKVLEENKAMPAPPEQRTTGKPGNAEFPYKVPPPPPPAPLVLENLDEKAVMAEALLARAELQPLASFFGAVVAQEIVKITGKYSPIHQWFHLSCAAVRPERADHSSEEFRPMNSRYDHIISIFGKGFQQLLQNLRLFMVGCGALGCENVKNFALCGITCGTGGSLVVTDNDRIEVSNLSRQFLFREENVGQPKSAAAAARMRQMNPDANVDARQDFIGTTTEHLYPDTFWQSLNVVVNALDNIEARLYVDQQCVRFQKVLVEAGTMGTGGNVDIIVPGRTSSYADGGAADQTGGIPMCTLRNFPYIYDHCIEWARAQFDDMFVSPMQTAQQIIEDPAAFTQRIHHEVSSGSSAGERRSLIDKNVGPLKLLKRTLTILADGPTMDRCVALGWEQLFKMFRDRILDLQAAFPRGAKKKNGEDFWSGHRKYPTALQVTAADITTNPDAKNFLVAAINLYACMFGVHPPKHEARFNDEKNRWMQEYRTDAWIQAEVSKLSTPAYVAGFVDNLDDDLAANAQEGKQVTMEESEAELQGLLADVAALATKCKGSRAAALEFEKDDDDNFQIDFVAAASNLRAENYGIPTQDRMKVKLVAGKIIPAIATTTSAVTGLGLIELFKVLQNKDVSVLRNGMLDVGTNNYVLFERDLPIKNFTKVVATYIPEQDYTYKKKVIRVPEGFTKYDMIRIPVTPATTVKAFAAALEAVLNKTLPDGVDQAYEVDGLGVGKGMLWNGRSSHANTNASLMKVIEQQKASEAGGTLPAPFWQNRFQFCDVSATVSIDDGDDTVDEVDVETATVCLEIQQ

[3] = biological target: AMP-activated protein kinase, AMPK (Homo sapiens) (UniProt P54646+O43741+P54619+Q9UGJ0+Q9Y478+Q13131+Q9UGI9); assay: AMP-dependent Kinase enzyme assay. An in vitro enzyme assay that detects ADP turnover that is directly proportional to AMPK activity. This uses naive AMPK that is activated during the assay with MK-8722; format: functional; details: 30 µM
[4] = biological target: Sialic acid-binding Ig-like lectin 9 (Homo sapiens) (UniProt Q9Y336); assay: Hs-Siglec9 ALPHAscreen SOP 20170721; details: 10 µM
Trypanosoma cruzi = assay: Trypanosoma cruzi phosphomannomutase and mannose-1-phosphate guanylyltransferase assay; format: functional; details: 10 µM
[5] = biological target: T2, Arginase-2, mitochondrial (Homo sapiens) (UniProt P78540); assay: in vitro enzyme assay to detect the production of urea directly proportional to the activity of Arginase II; format: functional; details: 33.3 µM; also: in the data most compounds retested in dose-response had high values
T2 sequence (whole entry): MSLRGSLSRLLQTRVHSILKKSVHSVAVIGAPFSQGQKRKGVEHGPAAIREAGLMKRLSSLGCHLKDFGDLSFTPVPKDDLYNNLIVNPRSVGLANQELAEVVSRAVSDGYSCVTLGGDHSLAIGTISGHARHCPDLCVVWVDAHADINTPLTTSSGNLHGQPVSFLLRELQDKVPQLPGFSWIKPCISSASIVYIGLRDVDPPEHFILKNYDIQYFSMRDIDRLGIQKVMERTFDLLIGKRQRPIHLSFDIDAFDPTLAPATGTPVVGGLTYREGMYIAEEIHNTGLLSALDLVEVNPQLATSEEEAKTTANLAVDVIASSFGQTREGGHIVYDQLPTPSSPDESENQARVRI

[6] = biological target: T3, Proteasome subunit beta (Trypanosoma cruzi) (UniProt O96673); assay: Trypanosoma cruzi proteasome chymotrypsin-like activity (TcProtChymo) assay.; also: in the data most compounds retested in dose-response had high values; format: functional; details: 9.37 µM
T3 sequence (whole entry): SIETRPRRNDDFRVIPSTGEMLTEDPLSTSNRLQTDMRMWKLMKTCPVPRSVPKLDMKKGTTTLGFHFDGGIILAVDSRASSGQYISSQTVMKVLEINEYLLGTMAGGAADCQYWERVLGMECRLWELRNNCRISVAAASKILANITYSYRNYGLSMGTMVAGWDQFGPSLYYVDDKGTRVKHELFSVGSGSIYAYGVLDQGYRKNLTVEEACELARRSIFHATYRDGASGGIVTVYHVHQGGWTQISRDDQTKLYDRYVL

Homo sapiens = species on record: Homo sapiens; assay: To identify inhibition of the IFN signalling (Jak-Stat) pathway via expression of an eGFP reporter gene under the control of an IFN-stimulated response element (ISRE) containing MxA promoter.; format: functional; details: 30 µM
[7] = biological target: T4, Tyrosyl-tRNA synthetase, putative (Trypanosoma cruzi (strain CL Brener)) (UniProt Q4DSP6); assay: Trypanosoma cruzi tyrosyl tRNA synthetase (TcYRS) _High Tyrosine SOP; format: functional; details: 30 µM; also: in the data most compounds retested in dose-response had high values
T4 sequence (whole entry): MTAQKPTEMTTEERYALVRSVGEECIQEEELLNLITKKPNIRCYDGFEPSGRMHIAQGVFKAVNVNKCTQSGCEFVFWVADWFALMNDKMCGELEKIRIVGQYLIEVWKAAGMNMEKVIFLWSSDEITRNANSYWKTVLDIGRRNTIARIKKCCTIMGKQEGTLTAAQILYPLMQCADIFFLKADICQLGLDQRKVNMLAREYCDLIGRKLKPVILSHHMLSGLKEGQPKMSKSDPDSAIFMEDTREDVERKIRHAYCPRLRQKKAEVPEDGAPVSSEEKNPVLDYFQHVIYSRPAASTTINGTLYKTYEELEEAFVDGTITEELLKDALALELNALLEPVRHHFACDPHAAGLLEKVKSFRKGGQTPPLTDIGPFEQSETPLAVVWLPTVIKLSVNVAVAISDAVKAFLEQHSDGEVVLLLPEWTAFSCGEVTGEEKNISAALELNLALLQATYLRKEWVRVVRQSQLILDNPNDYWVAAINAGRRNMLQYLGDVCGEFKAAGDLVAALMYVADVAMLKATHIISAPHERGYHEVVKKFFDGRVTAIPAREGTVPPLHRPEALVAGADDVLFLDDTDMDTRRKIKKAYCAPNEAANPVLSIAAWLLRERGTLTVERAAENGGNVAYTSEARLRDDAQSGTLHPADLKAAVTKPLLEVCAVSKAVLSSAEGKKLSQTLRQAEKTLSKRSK

[8] = biological target: T4, Tyrosyl-tRNA synthetase, putative (Trypanosoma cruzi (strain CL Brener)); assay: Trypanosoma cruzi tyrosyl tRNA synthetase (TcYRS) SOP; format: functional; details: 30 µM
[9] = biological target: Chromo domain-containing protein 1 (Saccharomyces cerevisiae (strain ATCC 204508 / S288c) (Baker's yeast)) (UniProt P32657); assay: ScCHD-1 Enzyme Inhibition Assay; format: functional; details: 30 µM; also: in the data most compounds retested in dose-response had high values
Sequence of Chromo domain-containing protein 1 (Saccharomyces cerevisiae (strain ATCC 204508 / S288c) (Baker's yeast)) (P32657 whole entry, the tested form may be a part): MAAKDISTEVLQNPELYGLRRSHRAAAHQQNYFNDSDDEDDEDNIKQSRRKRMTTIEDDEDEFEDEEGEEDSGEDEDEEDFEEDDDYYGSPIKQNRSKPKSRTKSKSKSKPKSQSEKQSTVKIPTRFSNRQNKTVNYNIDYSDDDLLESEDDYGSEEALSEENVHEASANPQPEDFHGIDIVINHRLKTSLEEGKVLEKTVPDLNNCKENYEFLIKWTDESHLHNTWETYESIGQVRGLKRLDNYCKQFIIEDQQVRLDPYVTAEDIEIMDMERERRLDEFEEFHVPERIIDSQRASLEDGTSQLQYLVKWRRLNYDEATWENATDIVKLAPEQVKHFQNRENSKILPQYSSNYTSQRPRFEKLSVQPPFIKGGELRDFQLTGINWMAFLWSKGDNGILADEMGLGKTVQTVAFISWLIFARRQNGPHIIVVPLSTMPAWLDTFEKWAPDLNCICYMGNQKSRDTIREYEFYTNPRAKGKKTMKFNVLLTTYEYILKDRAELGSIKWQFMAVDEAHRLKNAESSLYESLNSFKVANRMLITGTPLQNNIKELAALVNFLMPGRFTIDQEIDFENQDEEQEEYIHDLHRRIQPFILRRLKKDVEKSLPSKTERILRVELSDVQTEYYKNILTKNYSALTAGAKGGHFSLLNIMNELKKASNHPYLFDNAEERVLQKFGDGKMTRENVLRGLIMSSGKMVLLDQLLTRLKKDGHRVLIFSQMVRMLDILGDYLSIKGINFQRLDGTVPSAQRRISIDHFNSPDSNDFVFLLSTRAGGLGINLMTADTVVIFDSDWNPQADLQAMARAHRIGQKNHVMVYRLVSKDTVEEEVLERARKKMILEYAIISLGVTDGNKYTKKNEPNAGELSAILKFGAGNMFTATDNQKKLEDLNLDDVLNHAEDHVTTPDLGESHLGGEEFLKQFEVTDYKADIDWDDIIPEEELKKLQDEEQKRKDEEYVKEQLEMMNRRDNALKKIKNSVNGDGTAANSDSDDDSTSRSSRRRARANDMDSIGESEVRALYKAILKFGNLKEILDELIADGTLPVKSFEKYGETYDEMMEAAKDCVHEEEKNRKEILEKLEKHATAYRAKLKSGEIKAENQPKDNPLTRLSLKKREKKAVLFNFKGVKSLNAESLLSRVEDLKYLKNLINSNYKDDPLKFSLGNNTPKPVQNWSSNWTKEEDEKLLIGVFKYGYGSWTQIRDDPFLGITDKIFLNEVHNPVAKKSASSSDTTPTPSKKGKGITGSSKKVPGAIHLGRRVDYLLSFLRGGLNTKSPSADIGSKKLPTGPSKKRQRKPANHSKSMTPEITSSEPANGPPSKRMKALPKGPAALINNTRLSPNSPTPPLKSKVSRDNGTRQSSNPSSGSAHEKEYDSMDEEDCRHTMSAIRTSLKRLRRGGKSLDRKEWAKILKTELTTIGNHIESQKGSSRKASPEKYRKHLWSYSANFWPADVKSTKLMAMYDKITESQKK

Sequence of Protein translocase subunit SecA (Escherichia coli (strain K12)) (P10408 whole entry): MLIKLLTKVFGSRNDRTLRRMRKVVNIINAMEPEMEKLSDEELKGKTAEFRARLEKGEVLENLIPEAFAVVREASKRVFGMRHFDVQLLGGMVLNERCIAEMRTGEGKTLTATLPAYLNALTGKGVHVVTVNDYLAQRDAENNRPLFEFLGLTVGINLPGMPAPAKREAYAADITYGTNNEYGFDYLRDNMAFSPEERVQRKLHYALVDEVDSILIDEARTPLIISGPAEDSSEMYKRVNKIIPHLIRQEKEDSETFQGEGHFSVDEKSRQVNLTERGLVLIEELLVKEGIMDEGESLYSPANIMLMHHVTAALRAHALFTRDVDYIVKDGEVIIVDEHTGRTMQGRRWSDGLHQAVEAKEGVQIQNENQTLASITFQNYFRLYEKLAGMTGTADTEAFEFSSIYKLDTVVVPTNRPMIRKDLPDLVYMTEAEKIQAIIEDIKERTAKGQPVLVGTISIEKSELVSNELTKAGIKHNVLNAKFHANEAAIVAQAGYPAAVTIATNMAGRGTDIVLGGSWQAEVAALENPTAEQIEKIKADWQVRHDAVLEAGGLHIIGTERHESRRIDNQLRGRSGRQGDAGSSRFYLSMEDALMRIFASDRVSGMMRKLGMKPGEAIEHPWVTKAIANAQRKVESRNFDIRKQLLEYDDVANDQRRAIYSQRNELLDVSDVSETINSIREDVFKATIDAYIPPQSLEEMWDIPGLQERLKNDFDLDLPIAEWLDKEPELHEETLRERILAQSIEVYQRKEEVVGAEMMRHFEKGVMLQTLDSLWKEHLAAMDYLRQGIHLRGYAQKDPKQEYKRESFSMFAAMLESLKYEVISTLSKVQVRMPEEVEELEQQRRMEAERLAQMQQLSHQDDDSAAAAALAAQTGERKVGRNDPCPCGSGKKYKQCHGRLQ
Sequence of Sialic acid-binding Ig-like lectin 9 (Homo sapiens) (Q9Y336 whole entry): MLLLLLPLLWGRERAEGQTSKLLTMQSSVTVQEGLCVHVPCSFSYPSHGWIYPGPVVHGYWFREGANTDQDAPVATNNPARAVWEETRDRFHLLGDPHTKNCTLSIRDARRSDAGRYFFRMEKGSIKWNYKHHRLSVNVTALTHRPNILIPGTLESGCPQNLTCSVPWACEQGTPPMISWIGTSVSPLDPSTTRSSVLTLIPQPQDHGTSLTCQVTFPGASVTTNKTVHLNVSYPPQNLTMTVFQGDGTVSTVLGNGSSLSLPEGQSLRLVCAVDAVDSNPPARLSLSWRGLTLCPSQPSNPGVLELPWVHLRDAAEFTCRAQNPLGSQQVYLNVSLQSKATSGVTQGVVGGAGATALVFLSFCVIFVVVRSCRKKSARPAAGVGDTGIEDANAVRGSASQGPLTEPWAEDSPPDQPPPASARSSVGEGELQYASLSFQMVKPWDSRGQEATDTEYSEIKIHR

Compound	Percent Effect [1]	Percent Effect [2]	Percent Effect [3]	Percent Effect [4]	Percent Effect (Trypanosoma cruzi)	Percent Effect [5]	Percent Effect [6]	Percent Effect (Homo sapiens)	Percent Effect [7]	Percent Effect [8]	Percent Effect [9]
O=c1c2ccccc2nc2n1CCN(Cc1cccs1)CC2	-2.59%	20.3%	9.44%	0.538%	1.98%	-4.41%	17%	23.7%	5.38%	14.3%	-12.4%
CN1C(=O)C(c2cccnc2)CC12CCN(C(=O)c1cccn1C)CC2 (configuration not stated)	-1.55%	0%	-0.439%	0.0913%	0%	4.48%	6.67%	-2.67%	-3.12%	-2.5%	-4.59%
Cn1cc(NS(=O)(=O)c2ccc(OC(F)(F)F)cc2)ccc1=O	-4.62%	7.59%	-136%	-4.96%	-9.73%	-1.9%	0.246%	62.5%	0.493%	8.86%	-4.48%
O=C(NCCCO)C1CC(=O)N(c2n[nH]c3cccc(F)c23)C1 (configuration not stated)	0.204%	17.3%	-5.17%	-2.48%	1.57%	-12.2%	10.5%	2.36%	5.29%	15.4%	-14.8%
Cc1nc(C2CCN(C(=O)c3ccc(=O)n(C)c3)CC2)c2sccn12	-2.51%	4.05%	3.65%	3.19%	1.58%	-3.02%	10.4%	3.58%	3.23%	6.49%	-13.8%
Cc1cnn(CC2CCCN2C(=O)CCc2ccsc2)c1 (configuration not stated)	-4.66%	7.79%	3.01%	4.3%	3.82%	2.32%	0.242%	15.8%	1.91%	7.06%	-15.5%
Cc1cccc(NS(=O)(=O)c2cc(C(=O)O)oc2C)c1Cl	-6.42%	0%	0.702%	9.91%	6.18%	-4.27%	0.338%	3.85%	1.94%	9.76%	-7.97%
O=S(=O)(c1cccnc1)N1CCN(CCn2ccnc2)CC1	-4.58%	5.48%	-1.26%	0.536%	-8.81%	-0.455%	11.7%	-0.863%	5.38%	12.5%	-5.5%
COC(=O)c1ccoc1COC(=O)CCc1ccc(OC)c(OC)c1	-0.0167%	-5.26%	11.1%	1.57%	-3.99%	0%	13.7%	-9.69%	0%	-20.8%	1.64%
NCC1CN(c2nc(-c3ccccc3)nc3c2CCNCC3)CCO1 (configuration not stated)	-3.14%	2.74%	-7.79%	3.51%	9.32%	0.798%	-1.11%	4.88%	24%	28.4%	0.577%
Cc1nn(C)c(C)c1C1CCCN1C(=O)c1ccc(NC2CC2)nc1 (configuration not stated)	-1.33%	16.2%	-3.14%	10.9%	0.464%	-4.25%	5.92%	22.6%	7.92%	18.3%	-2.71%
Cc1nc(C)n(CC2CCCN(Cc3nnc(-c4ccco4)o3)C2)n1 (configuration not stated)	-3.02%	0%	11.3%	-2.45%	3.02%	3.55%	3.74%	4.98%	5.32%	5.2%	-1.67%
N#Cc1ncn(CCC(=O)Nc2c(Cl)cccc2Cl)n1	-1.01%	2.74%	-1.08%	6.16%	1.59%	-24.8%	19.6%	-3.99%	11.5%	21%	-3.19%
O=C1[C@H]2CN(Cc3nccs3)C[C@H]2CN1c1ccsc1	-6.53%	0%	8.27%	-7.06%	-2.25%	0.319%	12.4%	-3.04%	-1.08%	2.56%	-0.738%
NC(=O)c1cccc(CC2CCN(C(=O)CCCN3CCOCC3)C2)c1 (configuration not stated)	-2.51%	-2.74%	4.39%	-12.6%	-1.18%	-2.27%	-3.02%	6.37%	2.15%	2.5%	-1.16%
CC(=O)c1cc(CN2C[C@H]3CC[C@@H]2CN(S(=O)(=O)N(C)C)C3)cs1	-5.56%	15.3%	-10.7%	36%	7.68%	6.18%	5.96%	4.65%	7.37%	10.3%	-3.04%
CC(C)Cc1cc(NC(=O)c2ccc(=O)[nH]n2)n(C)n1	-8.11%	18.2%	-1.51%	12.1%	3.75%	2.85%	4.73%	0.756%	8.74%	24.4%	-11.8%
